Compound activity deposited in PubChem by several laboratories.
HSF1 activator: increases HSF-1 driven luciferase reporter signal; NIH3T3-HGL HSF-1 luciferase reporter, MG132, 8 h; 100% = twice DMSO control signal; activation, % at 9 µM; 300,000 compounds, 1.7% hits; AID 504408;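 active = mean replicate activation of at least 50% with a set share of replicates each reaching 50%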;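 also: 0% = median of the neutral control wells and 100% = twice that signal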
AHR activator: activators of human aryl hydrocarbon receptor | activation, % at 5 µM | AHR-responsive luciferase reporter cells, luminescence | 320,000 compounds, 2.5% hits; in the data active = activation above about 47%;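 also: 0% = vehicle wells and 100% = reference agonist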
HSF1 inhib: HSF1 inhibition | 300,000 compounds, 0.77% hits | AID 2098 | NIH3T3-HGL HSE-luciferase, MG132-induced, luminescence 8 h; stronger effect = lower value | activity change, negative = inhibition, % at 7.5 µM (by protocol);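 active = more than half of replicate wells show activity change below -50%, luminescence cut by over half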;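 also: luciferase reports HSF-1 transcriptional activity via heat shock element; 0% = median of DMSO wells and -100% = zero luminescence signal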
GAA850 FXN act: increases GAA850 frataxin promoter reporter activity. HEK293 lucGAA850 FXN promoter luciferase reporter, 24 h; percent of 10 µM SAHA response. activation, % at 6 µM. 360,000 compounds, 0.56% hits. AID 540364;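 active = activation above the average of all compounds screened plus 3 SD, cutoff fixed separately per campaign, cut at about 7.5% in these data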;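 also: 0% = DMSO wells and 100% = 10 µM SAHA wells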
An asterisk follows results filed as active; nt = no result shown. The list is not random: actives were taken first. Their share in the collection is about 4.6%.

SMILES | HSF1 activator | AHR activator | HSF1 inhib | GAA850 FXN act
CN(C(=O)c1cccc(Cl)c1)C1CCCN(Cc2ccccc2F)C1 (configuration not stated) | 5 | -3 | 4 | -1
Cc1sc(NC(=S)Nc2ccc(F)cc2)c(C(N)=O)c1C | -20 | 81* | -4 | 3
CS(=O)(=O)c1ccc(C(=O)OCC(=O)NC(=O)C2CCCCC2)cc1[N+](=O)[O-] | 70* | 3 | 42 | 4
COc1ccc(CCNC(=S)NC(=O)c2c(-c3ccccc3Cl)noc2C)cc1OC | 23 | 45 | 9 | 1
O=C(Nc1ccc(F)c(F)c1)c1cnc(-c2ccccc2)nc1-c1ccccc1 | -16 | 65* | 0 | 1
O=C(Cn1nc(-c2ccc(Cl)cc2)ccc1=O)NCC1CCCO1 (configuration not stated) | -64 | -1 | -57* | -1
Cc1ccccc1OCC(=O)Nc1cccc(Cl)c1C | 29 | -8 | 7 | 0
CN(c1ccc(O)cc1)c1nc(-c2cccs2)cs1 | 12 | 47* | -1 | 1
O=C(Nc1ccc2ccccc2c1)c1cccnc1 | 7 | 52* | 11 | 4
CCOc1ccc(CSCCNC(=S)Nc2ccc(OC)cc2)cc1 | 1 | 3 | 0 | -1
C=C1SC(=Nc2ccccc2Cl)N(C(=O)c2sc3ccccc3c2Cl)C1(C)C | 57* | 34 | 6 | 7
O=C(Nc1ccccc1)c1ccc(S(=O)(=O)NCc2cccnc2)cc1 | -21 | 1 | -11 | -1
O=P(NC1CCCCC1)(c1ccccc1)c1ccccc1 | nt | nt | nt | 0
Cn1ncc(Br)c1C(=O)Nc1ccc(Cl)cn1 | 7 | 65* | -2 | 2
CCOCC(=O)Nc1c(C(=O)Nc2ccc3c(c2)OCCO3)oc2ccccc12 | 37 | 65* | 12 | 4
COc1ccc2c(-c3cc4ccc(OCc5ccc(F)cc5)cc4oc3=O)cc(=O)oc2c1 | 31 | -2 | 8 | 0
COc1ccccc1NC(=O)CSc1ccc2nnc(-c3ccncc3)n2n1 | 10 | 27 | -2 | -1
Cc1nc(NC(=O)COc2ccccc2)sc1C(=O)Nc1ccccc1 | 6 | 66* | -6 | -1
O=C(CCSc1ccccc1)Nc1nc2c(s1)COc1ccccc1-2 | 24 | 52* | 14 | 2
COC(=O)c1cc(=O)n(CCc2ccc(OC)c(OC)c2)c(=Nc2ccc(F)c(Cl)c2)s1 | -10 | 5 | 0 | 1
Cc1cccc(N/C=C/c2onc(C)c2[N+](=O)[O-])c1 | 35 | 17 | 17 | 5
Nc1c(C(=O)C2CC2)sc2nc(-c3ccccc3)cc(C(F)(F)F)c12 | 0 | 16 | -1 | 1
COc1ccc(N2C(=O)CC(Sc3nnnn3-c3ccc(F)cc3)C2=O)cc1 (configuration not stated) | 70* | -4 | 40 | -4
CCOC(=O)c1sc(=NC(=O)c2ccco2)n(C)c1C | nt | 18 | nt | 5
COc1ccc(CCNC(=O)c2ccc(CNS(=O)(=O)c3ccc(C(C)(C)C)cc3)cc2)cc1OC | 11 | 3 | 15 | 2
SMILES | HSF1 activator | AHR activator | HSF1 inhib | GAA850 FXN act
CCOC(=O)Cc1cnc(NC(=O)CSc2nc(C)c(CC)c(=O)[nH]2)s1 | -11 | 5 | -4 | 2
Cc1nc(NCCc2cnc[nH]2)c2oc3ccccc3c2n1 | -9 | 53* | -4 | 1
CC(SCc1ccccc1)C(=O)Nc1ccccc1-c1ccccc1 (configuration not stated) | 0 | -3 | -2 | 0
CCC(=O)Nc1nc2ccc(NC(C)=O)cc2s1 | 12 | 76* | 11 | 0
Oc1ccc(/C=C/c2cc(O)cc(O)c2)cc1 | -21 | 9 | -7 | 2
Cc1cccc(NC(=O)c2cccc([N+](=O)[O-])c2O)c1C | nt | nt | nt | 5
O=C(COC(=O)c1ccc([N+](=O)[O-])cc1)Nc1cccnc1Cl | -1 | -6 | -1 | 1
N#Cc1nc(COc2ccc(Br)cc2)oc1N1CCCC1 | 22 | -2 | 15 | 2
CC(=O)c1sc(Nc2nc3ccc(F)cc3s2)nc1C | 82* | 65* | 55 | 3
COc1ccccc1NC(=O)CN(C)S(=O)(=O)c1ccc2c(c1)CCC(=O)N2 | 1 | 0 | -7 | -1
O=C(NCc1cccnc1)c1c(O)c2cccc3c2n(c1=O)CCC3 | 4 | 77* | 2 | 3
CCc1nnc(SCC(=O)Nc2ccc(N3CCOCC3)cc2)o1 | -1 | 1 | -11 | -1
